# In ChEMBL document CHEMBL1961873, “Compounds: GSK PKIS; Assays: Nanosyn kinase panel” (2012):
# Key:
# [1] = target: Serine/threonine-protein kinase PAK 6 (Homo sapiens) (UniProt Q9NQU5); conditions: at 1 µM;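 further: values are mean percent inhibition of PAK6 kinase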
# [2] = tested on: Tyrosine-protein kinase ABL1 (Homo sapiens), P00519 [E255K]; conditions: at 0.1 µM
# [3] = tested on: Tyrosine-protein kinase ABL1 (Homo sapiens), P00519 [E255K]; conditions: at 1 µM
# [4] = tested on: Tyrosine-protein kinase ABL1 (Homo sapiens), P00519 [H396P]; conditions: at 0.1 µM
# [5] = tested on: Tyrosine-protein kinase ABL1 (Homo sapiens), P00519 [H396P]; conditions: at 1 µM
# [6] = tested on: Tyrosine-protein kinase ABL1 (Homo sapiens), P00519 [M351T]; conditions: at 0.1 µM
# [7] = tested on: Tyrosine-protein kinase ABL1 (Homo sapiens), P00519 [M351T]; conditions: at 1 µM
# [8] = tested on: Tyrosine-protein kinase ABL1 (Homo sapiens), P00519 [Q252H]; conditions: at 0.1 µM
# [9] = tested on: Tyrosine-protein kinase ABL1 (Homo sapiens), P00519 [Q252H]; conditions: at 1 µM
# [10] = tested on: Tyrosine-protein kinase ABL1 (Homo sapiens), P00519 [T315I]; conditions: at 0.1 µM
# [11] = tested on: Tyrosine-protein kinase ABL1 (Homo sapiens), P00519 [T315I]; conditions: at 1 µM
# [12] = tested on: Tyrosine-protein kinase ABL1 (Homo sapiens), P00519 [Y253F]; conditions: at 0.1 µM
# [13] = tested on: Tyrosine-protein kinase ABL1 (Homo sapiens), P00519 [Y253F]; conditions: at 1 µM
# [14] = target: Tyrosine-protein kinase ABL1 (Homo sapiens) (UniProt P00519); conditions: at 0.1 µM
# [15] = target: Tyrosine-protein kinase ABL1 (Homo sapiens) (UniProt P00519); conditions: at 1 µM
# [16] = target: ALK tyrosine kinase receptor (Homo sapiens) (UniProt Q9UM73); conditions: at 0.1 µM
# Sequence of ALK tyrosine kinase receptor (Homo sapiens) (Q9UM73 19-1620 limits assumed): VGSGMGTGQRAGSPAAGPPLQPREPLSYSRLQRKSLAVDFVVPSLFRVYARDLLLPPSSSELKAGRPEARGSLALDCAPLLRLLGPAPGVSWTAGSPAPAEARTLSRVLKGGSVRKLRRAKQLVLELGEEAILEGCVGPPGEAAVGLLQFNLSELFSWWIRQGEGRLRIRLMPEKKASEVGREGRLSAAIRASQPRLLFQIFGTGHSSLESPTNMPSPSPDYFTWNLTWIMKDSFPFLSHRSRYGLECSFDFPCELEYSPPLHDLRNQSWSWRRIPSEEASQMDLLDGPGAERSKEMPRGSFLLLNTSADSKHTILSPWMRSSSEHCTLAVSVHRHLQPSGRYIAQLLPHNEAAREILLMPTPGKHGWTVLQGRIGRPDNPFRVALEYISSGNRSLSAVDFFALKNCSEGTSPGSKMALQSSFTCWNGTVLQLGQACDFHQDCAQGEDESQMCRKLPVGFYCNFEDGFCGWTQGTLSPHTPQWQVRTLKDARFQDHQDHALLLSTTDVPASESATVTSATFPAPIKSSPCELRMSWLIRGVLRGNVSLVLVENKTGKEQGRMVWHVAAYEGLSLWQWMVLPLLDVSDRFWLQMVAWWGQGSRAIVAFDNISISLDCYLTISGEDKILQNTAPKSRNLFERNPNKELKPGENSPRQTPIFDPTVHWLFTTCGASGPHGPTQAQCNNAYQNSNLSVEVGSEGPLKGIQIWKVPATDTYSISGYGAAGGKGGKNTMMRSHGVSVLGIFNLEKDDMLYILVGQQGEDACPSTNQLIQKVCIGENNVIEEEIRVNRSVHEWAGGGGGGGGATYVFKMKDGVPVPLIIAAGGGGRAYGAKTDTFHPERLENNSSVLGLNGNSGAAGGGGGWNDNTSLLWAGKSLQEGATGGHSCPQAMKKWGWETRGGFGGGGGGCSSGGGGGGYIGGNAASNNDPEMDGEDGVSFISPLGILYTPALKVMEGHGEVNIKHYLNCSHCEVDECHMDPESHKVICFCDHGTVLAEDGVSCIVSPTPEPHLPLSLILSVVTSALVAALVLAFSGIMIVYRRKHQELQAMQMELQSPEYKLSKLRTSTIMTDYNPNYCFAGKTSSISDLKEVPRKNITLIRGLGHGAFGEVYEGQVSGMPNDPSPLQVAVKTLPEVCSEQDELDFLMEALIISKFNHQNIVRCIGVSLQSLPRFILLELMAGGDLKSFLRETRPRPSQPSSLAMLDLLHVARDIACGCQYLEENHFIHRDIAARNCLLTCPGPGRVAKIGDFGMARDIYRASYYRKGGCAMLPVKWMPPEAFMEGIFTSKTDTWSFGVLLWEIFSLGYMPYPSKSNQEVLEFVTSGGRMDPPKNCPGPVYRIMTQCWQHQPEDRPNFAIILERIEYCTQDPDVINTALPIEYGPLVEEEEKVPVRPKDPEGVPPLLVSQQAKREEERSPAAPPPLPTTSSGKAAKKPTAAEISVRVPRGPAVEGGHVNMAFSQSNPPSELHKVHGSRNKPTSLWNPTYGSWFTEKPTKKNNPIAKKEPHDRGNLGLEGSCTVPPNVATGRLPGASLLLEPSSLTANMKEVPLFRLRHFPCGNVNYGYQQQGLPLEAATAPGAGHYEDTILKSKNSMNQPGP
# [17] = target: ALK tyrosine kinase receptor (Homo sapiens) (UniProt Q9UM73); conditions: at 1 µM
# [18] = target: Tyrosine-protein kinase ABL2 (Homo sapiens) (UniProt P42684); conditions: at 0.1 µM
# Sequence of Tyrosine-protein kinase ABL2 (Homo sapiens) (P42684 whole entry): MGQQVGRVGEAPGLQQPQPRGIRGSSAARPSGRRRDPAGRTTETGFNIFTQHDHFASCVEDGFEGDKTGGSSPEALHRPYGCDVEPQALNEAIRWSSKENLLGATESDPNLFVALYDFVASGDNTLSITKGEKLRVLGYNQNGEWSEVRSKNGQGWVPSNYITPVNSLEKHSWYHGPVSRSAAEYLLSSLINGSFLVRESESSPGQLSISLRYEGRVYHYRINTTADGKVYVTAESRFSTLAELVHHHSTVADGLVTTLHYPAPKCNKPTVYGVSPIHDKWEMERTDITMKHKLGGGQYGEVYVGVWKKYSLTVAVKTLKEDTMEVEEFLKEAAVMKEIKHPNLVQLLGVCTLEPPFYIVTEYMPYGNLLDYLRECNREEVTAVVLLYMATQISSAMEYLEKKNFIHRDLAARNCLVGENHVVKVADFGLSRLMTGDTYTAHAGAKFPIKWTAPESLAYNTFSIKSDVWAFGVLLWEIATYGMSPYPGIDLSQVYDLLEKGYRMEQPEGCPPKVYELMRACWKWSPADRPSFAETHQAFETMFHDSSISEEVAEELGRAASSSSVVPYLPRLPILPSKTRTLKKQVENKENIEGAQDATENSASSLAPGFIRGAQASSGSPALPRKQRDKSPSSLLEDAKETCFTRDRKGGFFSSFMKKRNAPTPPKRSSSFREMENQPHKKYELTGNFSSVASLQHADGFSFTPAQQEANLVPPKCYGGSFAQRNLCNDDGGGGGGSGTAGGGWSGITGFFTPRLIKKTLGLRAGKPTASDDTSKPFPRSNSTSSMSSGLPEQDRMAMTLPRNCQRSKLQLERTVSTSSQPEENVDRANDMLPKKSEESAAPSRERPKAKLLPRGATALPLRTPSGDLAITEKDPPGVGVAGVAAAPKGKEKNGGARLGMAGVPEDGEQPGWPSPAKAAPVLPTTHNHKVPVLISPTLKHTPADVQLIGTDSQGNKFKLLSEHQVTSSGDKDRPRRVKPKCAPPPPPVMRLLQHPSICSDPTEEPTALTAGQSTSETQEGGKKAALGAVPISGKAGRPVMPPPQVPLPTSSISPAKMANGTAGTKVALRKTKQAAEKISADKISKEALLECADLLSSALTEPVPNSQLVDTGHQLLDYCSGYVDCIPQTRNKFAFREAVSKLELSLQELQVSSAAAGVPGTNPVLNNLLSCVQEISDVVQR
# [19] = target: Tyrosine-protein kinase ABL2 (Homo sapiens) (UniProt P42684); conditions: at 1 µM
# [20] = target: Tyrosine-protein kinase receptor UFO (Homo sapiens) (UniProt P30530); conditions: at 0.1 µM;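 further: values are mean percent inhibition of AXL from the GSK PKIS screen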
# Sequence of Tyrosine-protein kinase receptor UFO (Homo sapiens) (P30530 whole entry): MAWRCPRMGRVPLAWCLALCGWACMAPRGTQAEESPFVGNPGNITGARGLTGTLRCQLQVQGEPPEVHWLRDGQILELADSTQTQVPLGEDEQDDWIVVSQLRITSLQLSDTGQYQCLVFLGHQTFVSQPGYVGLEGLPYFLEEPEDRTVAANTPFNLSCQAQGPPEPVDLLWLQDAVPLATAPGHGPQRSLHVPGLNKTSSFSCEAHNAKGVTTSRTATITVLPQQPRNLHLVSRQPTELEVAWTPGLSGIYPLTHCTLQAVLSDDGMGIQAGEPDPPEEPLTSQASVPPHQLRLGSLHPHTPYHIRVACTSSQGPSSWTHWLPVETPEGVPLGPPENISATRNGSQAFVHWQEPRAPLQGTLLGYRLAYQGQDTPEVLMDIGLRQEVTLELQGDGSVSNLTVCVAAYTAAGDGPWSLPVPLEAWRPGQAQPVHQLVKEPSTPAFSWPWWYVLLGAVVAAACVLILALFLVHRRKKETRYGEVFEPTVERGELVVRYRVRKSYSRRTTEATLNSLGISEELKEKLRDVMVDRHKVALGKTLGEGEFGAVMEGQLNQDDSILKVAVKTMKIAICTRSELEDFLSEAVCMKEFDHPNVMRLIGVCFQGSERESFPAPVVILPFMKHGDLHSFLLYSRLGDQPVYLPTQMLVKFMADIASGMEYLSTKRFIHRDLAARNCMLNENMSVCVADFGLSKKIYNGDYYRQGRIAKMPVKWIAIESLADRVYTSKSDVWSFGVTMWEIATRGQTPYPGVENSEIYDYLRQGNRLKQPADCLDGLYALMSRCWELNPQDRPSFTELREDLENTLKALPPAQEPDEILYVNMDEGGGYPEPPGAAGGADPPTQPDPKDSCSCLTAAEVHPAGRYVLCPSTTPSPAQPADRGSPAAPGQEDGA
# Sequence of Serine/threonine-protein kinase PAK 6 (Homo sapiens) (Q9NQU5 whole entry, looked up): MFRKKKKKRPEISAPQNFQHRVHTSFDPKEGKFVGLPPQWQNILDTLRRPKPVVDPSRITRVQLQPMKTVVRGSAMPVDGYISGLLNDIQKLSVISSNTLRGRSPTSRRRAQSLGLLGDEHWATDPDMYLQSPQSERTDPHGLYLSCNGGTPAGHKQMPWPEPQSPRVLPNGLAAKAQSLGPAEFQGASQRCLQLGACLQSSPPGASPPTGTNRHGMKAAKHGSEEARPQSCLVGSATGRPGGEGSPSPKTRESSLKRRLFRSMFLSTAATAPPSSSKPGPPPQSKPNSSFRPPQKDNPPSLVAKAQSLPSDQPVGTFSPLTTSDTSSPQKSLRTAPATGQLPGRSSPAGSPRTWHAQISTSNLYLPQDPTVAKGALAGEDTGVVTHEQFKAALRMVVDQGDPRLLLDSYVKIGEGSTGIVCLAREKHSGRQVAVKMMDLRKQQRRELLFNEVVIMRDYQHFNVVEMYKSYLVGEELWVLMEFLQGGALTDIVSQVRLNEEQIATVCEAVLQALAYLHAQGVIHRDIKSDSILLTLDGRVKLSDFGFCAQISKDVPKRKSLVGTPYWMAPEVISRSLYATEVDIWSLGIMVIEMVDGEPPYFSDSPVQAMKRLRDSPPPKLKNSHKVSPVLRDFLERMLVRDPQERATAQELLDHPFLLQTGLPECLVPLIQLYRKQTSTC
Structure (SMILES),inhibition [1],inhibition [2],inhibition [3],inhibition [4],inhibition [5],inhibition [6],inhibition [7],inhibition [8],inhibition [9],inhibition [10],inhibition [11],inhibition [12],inhibition [13],inhibition [14],inhibition [15],inhibition [16],inhibition [17],inhibition [18],inhibition [19],inhibition [20]
COC(=O)Nc1nc2ccc(S(=O)(=O)c3ccc(NC(=O)Nc4cc(C(F)(F)F)ccc4F)cc3)cc2[nH]1,-4.19%,1.6%,-0.55%,2.6%,-0.47%,0.84%,3.17%,2.16%,4.69%,2.49%,1.15%,0.34%,1.69%,3.92%,9.87%,2.66%,3.54%,5.17%,6.34%,-5.56%
NS(=O)(=O)c1ccc(Nc2ncc(-c3ccccc3)o2)cc1,8.68%,4.6%,17.8%,8.3%,39.3%,3.46%,40.1%,4.58%,28.1%,3.72%,17.9%,5.61%,26.6%,5.37%,37.9%,1.53%,6.29%,4.93%,42%,-5.59%
CC(=O)Nc1cccc(C#Cc2cncnc2Nc2ccc(OCc3cccc(F)c3)c(Cl)c2)c1,-5.42%,-0.36%,1.79%,2.77%,1.25%,1.83%,2.92%,2.53%,2.16%,1.92%,1.79%,0.83%,3.28%,4.43%,8.55%,1.96%,6.45%,2.39%,5.22%,1.64%
COc1cc2c(cc1Nc1nc(Nc3ccsc3C(N)=O)c3cc[nH]c3n1)N(C(=O)CN(C)C)CCC2(C)C,3.1%,0.79%,4.14%,4.5%,2.9%,2.15%,1.57%,4.15%,2.78%,3.19%,3.95%,3.45%,4.27%,2.57%,6.2%,95.7%,78.5%,2.86%,4.17%,47.4%
CC(C)COC(=O)c1ccc2c(c1)/C(=C/Nc1ccc(S(N)(=O)=O)cc1)C(=O)N2,0.35%,1.63%,21.7%,4.36%,26.6%,4.24%,33.2%,3.65%,28.9%,5.23%,43.4%,4.12%,28.8%,1.58%,36.3%,-0.71%,4.93%,3.59%,20.4%,1.97%
CCCN1CCC(c2ccc(Nc3nc(Nc4cc(F)ccc4C(N)=O)c4cc[nH]c4n3)c(OC)c2)CC1,-7.38%,4.38%,6.84%,4.63%,8.82%,1.91%,7.76%,3.87%,9.15%,3.58%,19.1%,3.53%,8.34%,1.86%,8.95%,97.5%,86.6%,2.8%,5.54%,17.1%
COc1cccc(-n2ncc3c(N/N=C/c4ccc(F)cc4)ncnc32)c1,5.5%,44.1%,79.3%,51.2%,84.5%,51.7%,85.4%,63.6%,88.8%,12.8%,38.8%,58.5%,86.1%,21.1%,75.8%,2.82%,3.76%,9.51%,57.9%,-4.72%
N#Cc1c(NC(=O)c2ccc(F)cc2)sc2c1CCCC2,-6.51%,0.33%,1.93%,-0.63%,0.11%,-1.3%,2.69%,1.76%,2.3%,1.04%,-0.02%,0.83%,1.49%,1.79%,4.24%,-0.03%,1.01%,3.54%,2.41%,-1.93%
FC(F)(F)c1cccc(-c2nn3ncccc3c2-c2ccnc(Nc3ccc4c(c3)OCCO4)n2)c1,-1.75%,3.04%,9.11%,6.97%,36.6%,10.1%,50%,9.57%,45.2%,10.1%,32.5%,5.94%,30.6%,3.95%,30.4%,2.44%,3.89%,4.21%,32.1%,-5.2%
COc1cc(N2CCN(C(C)C)CC2)ccc1Nc1nc(Nc2ccc(F)cc2C(N)=O)c2cc[nH]c2n1,3.58%,-0.24%,1.64%,1.72%,2.38%,1.19%,2.15%,1.11%,2.74%,-0.7%,7.02%,0.29%,1.6%,3.76%,3.4%,88.3%,88.8%,-0.12%,2.78%,3.89%
NS(=O)(=O)c1ccc(N/N=C2\C(=O)Nc3ccc4ncccc4c32)cc1,1.45%,7.3%,39.2%,8.88%,47.7%,9.67%,48.9%,13.3%,52.4%,8.91%,47.1%,11.6%,49.8%,9.91%,50.2%,3.06%,16.1%,4.85%,33.7%,0.46%
CCN(CC)S(=O)(=O)c1ccc(OC)c(Nc2ncc(-c3ccccc3)o2)c1,4.66%,1.69%,28.2%,4.61%,32.8%,6.41%,38.4%,5.31%,38.5%,1.63%,8.65%,9.09%,41.8%,3.01%,28.1%,0.5%,4.19%,6.09%,36.6%,0.5%
COc1cc(/C=N/Nc2ncnc3[nH]ncc23)ccc1O,4.44%,36.5%,83.4%,45.9%,87.6%,42.9%,87.9%,47.9%,88.3%,8.14%,47.4%,52.5%,87.3%,35.1%,78.9%,1.72%,8.84%,15.6%,65.7%,-3.29%
CCn1cc(-c2ccnc3[nH]ccc23)c(-c2cccc(NC(=O)Nc3ccc(OCc4ccccc4)cc3)c2)n1,3.29%,1.22%,-1.34%,1.15%,3.55%,1.36%,3.02%,0.71%,2.72%,-0.6%,-0.74%,0.58%,0.94%,1.03%,2.88%,0.6%,0.71%,0.39%,6.44%,0.7%
